Data on 62 molecules can be found in PubChem BioAssay AID463173 (ICCB-Longwood Screening Facility, Harvard Medical School, 2010).

Hit rate of the full screen: of about 52,000 compounds, about 4,300 (8.3%) were called active. Rule as the data show it: active = survival mostly below about 52% (no sharp cut-off); inactive = mostly above about 56%. For the sample, actives were picked, then their nearest neighbours and some compounds at random.

The subject of this assay is DeltatarO mutant. Put plainly: growth inhibition of S. aureus wild type versus tarO mutant, primary screen, teichoic acid synthesis inhibitors, RN4220, OD600 (AID 463173). To be noted: OD600, 18 h, stronger effect = lower value, screened at 18.75 µg/mL (by protocol).
As to `CCc1nc2ccc(C(=O)N3CCN(c4cccc(OC)c4)CC3)cc2nc1CC`, the survival was 83% (inactive).

Consider `COc1ccc(Nc2nc3ccccc3nc2NS(=O)(=O)c2ccc(C)cc2)c(OC)c1`, for which the survival was 63% (inactive).

Consider `O=S(=O)(Nc1ccc(Br)cc1F)c1ccc2nc(-c3ccccc3)[nH]c2c1`, for which the survival is 72% (inactive).

Turning to `Cn1c(C(=O)Nc2cccc(C(F)(F)F)c2)cc2c(=O)n3ccccc3nc21`, the survival was 98% (inactive).

For `CCCCN1CC(c2nc3ccccc3n2CCCCOc2ccc(C)cc2C)CC1=O` (configuration not stated), the survival was 13% (active).

With `CCOC(=O)CC1c2cc(OCC)c(OCC)cc2CCN1C(=O)Nc1cccc(Cl)c1` (configuration not stated), the survival is 41% (active).

In the case of `Cc1[nH]c(=O)[nH]c(=O)c1NC(=O)c1ccccc1`, the survival was 88% (inactive).

In the case of `Cc1ccc2onc(CC(=O)Nc3cc(F)ccc3F)c2c1`, the survival is 48% (inactive).

For the molecule `COc1cccc(CNC(=O)C2CCCN(S(=O)(=O)c3ccc4c(ccn4C)c3)C2)c1OC` (configuration not stated), the survival is 101% (inactive).

With `O=C(Cc1csc2nc(-c3ccccc3)cn12)NCc1ccc(F)cc1`, the survival was 90% (inactive).

Regarding `COCCN1C(=O)c2[nH]nc(-c3ccccc3O)c2C1c1ccc(OCc2ccccc2)c(OC)c1` (configuration not stated), the survival was 13% (active).

For `COc1ccc(CCNC(=O)c2c(O)nc3c(C)cccn3c2=O)cc1OC`, the survival was 91% (inactive).

As for `Cc1ccc(-c2nn(-c3ccccc3)c3[nH]c(=O)c(CNCCN4CCOCC4)cc23)cc1`, the survival was 115% (inactive).

As to `COc1ccc2c(c1)CC(C(=O)Nc1cc(OC)c(OC)c(OC)c1)CO2` (configuration not stated), the survival is 83% (inactive).

Regarding `CC(C)OCCCNC(=O)c1ccc2c(c1)N(Cc1c(F)cccc1Cl)C(=O)c1ccccc1S2`, the survival is 76% (inactive).

Turning to `Cc1ccc(COc2ccc(-c3cc(C(F)(F)F)n4nc(C)cc4n3)cc2)cc1`, the survival is 137% (inactive).

Regarding `CC(C)COc1ccc(C(=O)Nc2cc(-c3ccccc3)no2)cc1`, the survival was 85% (inactive).

As to `CC(C)c1ccc(NS(=O)(=O)c2ccc3[nH]cc(C(=O)NC4CCCCC4)c(=O)c3c2)cc1`, the survival was 14% (active).

With `CCS(=O)(=O)N1CCc2cc(C(=O)N3CCN(c4ccc(OC)cc4)CC3)ccc21`, the survival was 40% (active).

Consider `COc1cc(NC(=O)c2nc3ccccc3nc2N2CCCCC2)cc(OC)c1OC`, for which the survival is 87% (inactive).

For `CCN(CC)c1cc(C)c2cc(NC(=O)c3cccc(F)c3)ccc2n1`, the survival is 42% (inactive).

As to `CC(CCc1ccccc1)NC(=O)Cn1ncc2c3ccccc3n(Cc3ccccc3)c2c1=O` (configuration not stated), the survival is 81% (inactive).

On to `Cc1nn(C(=O)c2ccccc2)c(C)c1S(=O)(=O)N1CCCCCC1`, for which the survival is 89% (inactive).

In the case of `CCc1cccc(C)c1NC(=O)COCc1cc(-c2ccc3c(c2)OCO3)on1`, the survival is 101% (inactive).

In the case of `CCc1ccc2oc(-c3ccc(C)c(NC(=O)/C=C/c4ccco4)c3)nc2c1`, the survival was 83% (inactive).

For `CCCCNc1nc(Oc2ccc(OCC)nn2)nc(N2CCOCC2)n1`, the survival was 77% (inactive).

On to `CC(C)C(NS(=O)(=O)c1ccc2c(c1)oc(=O)n2C)C(=O)NCCc1ccccc1` (configuration not stated), for which the survival was 89% (inactive).

`CCOc1ccc(C2C(C(=O)Nc3ccccc3)=C(C)Nc3nc(SCc4cc(C)ccc4C)nn32)cc1` (configuration not stated): the survival is 123% (inactive).

As for `CCC(Sc1nnc2c(n1)[nH]c1ccccc12)C(=O)Nc1ccccc1OC` (configuration not stated), the survival is 56% (inactive).

As for `COc1ccc(OC)c(S(=O)(=O)Nc2cccc(-c3ccc(N4CCCCC4)nn3)c2)c1`, the survival is 83% (inactive).

As for `COc1ccc(OC)c(CNC(=O)Cn2ncc3c([nH]c4ccc(C)cc43)c2=O)c1`, the survival is 92% (inactive).

In the case of `Cc1ccc(Cl)cc1N1CCN(C(=O)Cn2cnc3sc(C)c(S(=O)(=O)N4CCC(C)CC4)c3c2=O)CC1`, the survival was 47% (active).

For `CCOc1ccc(N(Cc2ccccc2)C(=O)c2nc(S(C)(=O)=O)ncc2Cl)cc1`, the survival was 24% (active).

For `Cc1ccc2c(c1)C(c1ccc(F)cc1)N(C(=O)c1ccc(S(=O)(=O)N3CCCCC3)cc1)CC(=O)N2` (configuration not stated), the survival was 178% (inactive).

Turning to `CCOC(=O)c1c(NC(=O)c2cc(Cl)ccc2Cl)sc2c1CCCC2`, the survival is 72% (inactive).

As to `Cc1ccc(Nc2c(-c3ccc(Cl)cc3)nc3sccn23)c(C)c1`, the survival was 47% (inactive).

Consider `Cc1cccc(C(=O)Nc2cc(-c3nc4cccnc4s3)ccc2C)c1`, for which the survival was 45% (active).

`Cc1ccccc1C(=O)Nc1nnc(S(=O)(=O)N2CCCc3ccccc32)s1`: the survival was 96% (inactive).

Take `COC(=O)c1ccc(C(=O)OC)c(NC(=O)c2ccc(-c3ccccc3)s2)c1`: the survival was 126% (inactive).

Regarding `CCOc1ccccc1NS(=O)(=O)c1c(C)nc2sccn2c1=O`, the survival was 63% (inactive).

In the case of `COc1ccc(NC(=O)c2oc3ccccc3c2NC(=O)C23CC4CC(CC(C4)C2)C3)cc1`, the survival was 80% (inactive).

In the case of `CC(=O)c1ccc(NC(=O)Cn2c(=O)c3cccn3c3ccccc32)cc1`, the survival was 42% (active).

As to `Cc1ccc(C2c3c(-c4cc(C)ccc4O)n[nH]c3C(=O)N2Cc2ccco2)cc1` (configuration not stated), the survival is 1% (active).

In the case of `Cc1ncc(CO)c2c1Oc1nc(-c3ccc(F)cc3)nc(SCc3ccc(F)cc3Cl)c1C2`, the survival was 58% (inactive).

`COc1ccc(NC(=O)CSc2nccn2Cc2ccco2)cc1OC`: the survival is 73% (inactive).

Turning to `COc1cc(OC)cc(C(=O)Nc2cc(-c3nc4ccccc4[nH]3)ccc2C)c1`, the survival is 44% (active).

Regarding `COc1ccc(CC(=O)Nc2cc(-c3nc4cccnc4s3)ccc2C)cc1`, the survival is 41% (active).

For the molecule `CC(C)Sc1nc2sc3c(c2c(=O)n1Cc1ccccc1)CCCC3`, the survival is 13% (active).

For `CCc1nnc2c(NCc3cccc(OC)c3)nc3ccccc3n12`, the survival is 89% (inactive).

For the molecule `COc1ccccc1NC(=O)Cn1c(=O)n(Cc2ccco2)c(=O)c2oc3ccccc3c21`, the survival is 67% (inactive).

Consider `Cc1ccc(NC(=O)c2c(NC(=O)c3ccccc3Cl)sc3c2CCC3)cc1`, for which the survival was 160% (inactive).

With `COc1ccccc1CNc1ncnc2c1c(-c1ccccc1)cn2-c1cccc(C)c1`, the survival was 80% (inactive).

In the case of `O=C(NCc1ccccc1Cl)c1ccc(Cn2c(SCc3ccccc3)nc3cccnc32)cc1`, the survival is 72% (inactive).

On to `COc1ccc(C2C(C#N)=C(N)Oc3cc4c(cc32)OCO4)cc1` (configuration not stated), for which the survival is 79% (inactive).

Consider `Cc1c(C(=O)N(Cc2cccc(Cl)c2)Cc2ccco2)oc2ccccc12`, for which the survival was 40% (active).

On to `CN(C)c1ccc(C(CNC(=O)COc2ccc(Cl)cc2)N2CCOCC2)cc1` (configuration not stated), for which the survival was 55% (inactive).

In the case of `COc1ccc(N(Cc2cc3cccc(C)c3[nH]c2=O)C(=O)c2cccc(Cl)c2)cc1`, the survival is 67% (inactive).

As to `CCOC(=O)c1c(C)oc2nc(C)nc(Nc3ccc(CC)cc3)c12`, the survival is 115% (inactive).

In the case of `Cc1c(-c2ccc(Cl)cc2)c(=O)oc2c(CN3CCOCC3)c(O)ccc12`, the survival is 82% (inactive).

Regarding `COc1cccc2cc(C(=O)N3CCN(c4cc(C)ccc4C)CC3)c(=O)oc12`, the survival is 56% (inactive).

Turning to `COc1ccc(CNC(=O)c2ccc3c(c2)CCN3S(=O)(=O)c2ccccc2)cc1`, the survival is 36% (active).

Regarding `CC1=C(C(N)=O)C(c2cccc(C)c2)n2nc(-c3cccc(C)c3)nc2N1` (configuration not stated), the survival is 66% (inactive).
